Test results taken from ChEMBL document CHEMBL3988442, “University of Dundee, Small-Polar-MMV Screening Library” (2021).
The whole screen tested about 69,000 compounds, of which about 950 (1.4%) showed an effect of 50% or more. This excerpt belongs to a sample that is enriched for strong results.

Each compound was assayed on Mycobacterium tuberculosis (assay: Cornell M. t heat shock assay; note: in the data most compounds retested in dose-response had high values).
Assay type: functional, organism-based
Parameters: dose or concentration left out as unconfirmed

SMILES | Percent Effect
CCc1nc(C)c(CN2CCOC(Cc3cccc4ccccc34)C2)[nH]1 (stereo not drawn) | 8.588%
COc1cc(CNCC(O)c2ccc(C)cc2)cc2c1OCO2.Cl (stereo not drawn) | -8.52%
CCc1cnc(CN(C)C2CCN(CCc3cccs3)C2)o1 (stereo not drawn) | -5.267%
O=C1N(Cc2ccc(F)c(F)c2)CCCC12CCN(C1CCCCC1)C2 (stereo not drawn) | 88.26%
CC(C(=O)N1CCCC1)n1nc(-c2cccs2)cc(N)c1=O (stereo not drawn) | -4.273%
O=C(NC1CCCCC1)N1CCc2onc(COc3cccnc3)c2C1.O=C(O)C(F)(F)F | 9.654%
CN1CCN(CC2CC2)C(=O)C12CCN(C(=O)CC(F)(F)F)CC2.O=C(O)C(F)(F)F | 5.441%
COc1cccc(CN2C[C@@H]3COC[C@]3(CN3CCOCC3)C2)c1.O=C(O)C(F)(F)F.O=C(O)C(F)(F)F | -20.77%
Cc1cnn(CC2CCCN2Cc2nnc(C3CC3)n2C)c1 (stereo not drawn) | 10.04%
Cc1cc(NC(=O)NCCc2ccccc2)n(C)n1 | -19.68%
O=C(O)C(F)(F)F.O=C(c1cccc(F)c1)N1C[C@H]2CN(Cc3ccccn3)C[C@H]2C1 | -10.41%
CN(C)C(=O)CN1CCC2(CCCN(Cc3cccn3C)C2)C1=O.O=C(O)C(F)(F)F (stereo not drawn) | 8.62%
CCc1noc(CSc2n[nH]c(-c3ccccn3)n2)n1 | 92.11%
COCCNC(=O)Cn1ccc2ccc(F)cc21 | 14.54%
CCn1cc(NC(=O)c2cccc(CN3C[C@@H](C)O[C@@H](C)C3)c2)nn1 | 87.48%
CC1c2ncc(Cn3cccn3)n2CCN1c1ncccn1.O=C(O)C(F)(F)F (stereo not drawn) | 40.47%
CN(C)C(=O)[C@H]1C[C@@H]2CCN(Cc3ccoc3)C[C@@H]2O1.O=C(O)C(F)(F)F | 36.25%
Cn1cccc1CNCC1CCCn2cc(C(C)(C)C)nc21 (stereo not drawn) | 1.286%
Cc1cnn(CC2CCCCN2Cc2ncc(C(C)(C)C)o2)c1 (stereo not drawn) | -8.099%
Cc1ccc([C@]2(O)CC[C@H]3CN(Cc4cccc(Cl)c4Cl)C[C@H]32)nc1.O=C(O)CC(O)(CC(=O)O)C(=O)O | 90.52%
Cc1nc(CN2CCOCC3(CCN(c4ncccn4)CC3)C2)cs1.O=C(O)C(F)(F)F | -11.45%
CNC(=O)CN1CCCC12CCN(C(=O)c1ccc(F)cc1)CC2.O=C(O)C(F)(F)F | -33.92%
CCc1ccc(C(=O)N2CCN(CC(C)O)CC2)o1 (stereo not drawn) | 14.22%
Cc1nc(CN2CCCC(N(C)c3cnc4ccccc4n3)C2)no1 (stereo not drawn) | 68.17%
CC(C)CCN1CCc2cc(C(=O)N(C)C)c(NCC3CC3)nc2CC1.O=C(O)C(F)(F)F.O=C(O)C(F)(F)F | -33.33%
COCCC(=O)N1CCCC2(CCCN2Cc2ccccc2F)C1.O=C(O)C(F)(F)F (stereo not drawn) | -33.92%
Cn1nccc1NC(=O)CN1CCc2sccc2C1 | -34.76%
CN(CCCc1cc(-c2ccc(F)cc2)n(C)n1)CC(=O)NC(N)=O | 24.77%
